Reference: ChEMBL document CHEMBL4513146, “CO-ADD screening of Karazin Kharkiv National University (Ukraine) compounds”
Measured potencies and affinities stand elsewhere.

Columns and labels:
Staphylococcus aureus = conditions: Concentration 32 ug.mL-1;; ASSAY_TEST Inhibition of Bacterial Growth; detection method Absorption (OD600); MEDIA CAMHB; plate type 384well; NBS; CORNING #3640; time 18 hr
Escherichia coli = conditions: Concentration 32 ug.mL-1;; ASSAY_TEST Inhibition of Bacterial Growth; detection method Absorption (OD600); MEDIA CAMHB; plate type 384well; NBS; CORNING #3640; time 18 hr

Row | Compound | Inhibition (Staphylococcus aureus) [%] | Inhibition (Escherichia coli) [%]
1 | CCOc1ccc(NC(=O)Cn2nc3ccc(-c4ccccc4)nn3c2=O)cc1 | 5.36 | -5.9
2 | COc1cccc(Oc2nccn3c(=O)n(CC(=O)Nc4ccccc4C(F)(F)F)nc23)c1 | 13.2 | -0.25
3 | CSc1cccc(NC(=O)Cn2nc3ccc(-c4ccccc4)nn3c2=O)c1 | -12.73 | -15.49
4 | O=C(CSc1nnc2c(=O)n(-c3cccc(F)c3)ccn12)NCCc1ccccc1 | -2.66 | -10.98
5 | CCc1ccc(N(Cc2ccccc2F)S(=O)(=O)c2cccn3c(C)nnc23)cc1 | 15.67 | -1.05
6 | Cc1ccc(CNC(=O)Cn2nc3c(Sc4cccc(F)c4)nccn3c2=O)cc1 | -7.34 | -12.92
7 | CC(C)(C)OC(=O)N1CCC(NC(=O)CCc2nnc3ccc(-c4ccccc4)nn23)CC1 | 1.31 | -5.19
8 | Cc1ccc(CNC(=O)Cn2nc3c(Sc4ccc(C)cc4C)nccn3c2=O)cc1 | -3.31 | -11.72
9 | CCOC(=O)C1CCCN(C(=O)Cn2nc3n(CC(C)C)c(=O)c4sccc4n3c2=O)C1 (configuration not stated) | -2.49 | -6.05
10 | O=c1n(Cc2nc(-c3ccc4c(c3)OCO4)no2)nc2ccc(-c3ccccc3)nn12 | -9.1 | -9.98
11 | Cc1nnc2ccc(S(=O)(=O)N(Cc3ccc(F)cc3)c3ccc(Cl)cc3)cn12 | 3.43 | -7.02
12 | COc1ccc(NC(=O)Cn2nc3c4cc(-c5ccc(C)c(C)c5)nn4ccn3c2=O)cc1 | 11.77 | -2.93
13 | COc1ccc(-n2ccn3c(-c4ccc([N+](=O)[O-])cc4)nnc3c2=O)cc1Cl | 17.28 | 1.52
14 | CC(C)NC(=O)CCn1c(=O)c2ccccc2n2c(=O)n(CC#N)nc12 | -1.98 | 0.48
15 | O=C(Cn1nc2c(Sc3ccccc3)nccn2c1=O)Nc1ccc(Br)cc1F | 5.84 | -2.08
16 | Cc1cccc(CN(c2cccc(F)c2)S(=O)(=O)c2ccc3nncn3c2)c1 | -2.24 | -9.18
